# Hit rate of the full screen: of about 52,000 compounds, about 4,300 (8.3%) were called active. The sample holds actives, similar compounds and a random draw of the others, so the mix is not that of the screen. Cut-off read from the data, not from the text of the source: active = survival mostly below about 52% (no sharp cut-off); inactive = mostly above about 56%.
# Tested on: DeltatarO mutant
# Test: growth inhibition of S. aureus wild type versus tarO mutant, primary screen, teichoic acid synthesis inhibitors, RN4220, OD600 (AID 463173)
# Conditions: OD600, 18 h, active compounds read low, screened at 18.75 µg/mL (by protocol)
row,SMILES,survival
1,CCCCOc1ccc(Cn2c(=O)sc3ccccc32)cc1OC,-3% (active)
2,CCCN(CCC)CC(O)Cn1cc(/C=C/C(=O)c2ccc(OC)cc2)c2ccccc21 (stereo not drawn),11% (active)
3,COc1cccc(CNC(=O)c2cc(S(=O)(=O)N3CCCCCC3)cn2C)c1,82% (inactive)
4,CCOc1ccc(NC2=NCCC(=O)N2Cc2cccs2)cc1,83% (inactive)
5,Cc1ccccc1C(=O)Nc1ccc(C(=O)OCc2cc(=O)n3c4c(sc3n2)CCCC4)cc1,118% (inactive)
6,COc1ccc(Nc2oc(-c3ccc(COc4ccccc4)o3)nc2C#N)cc1,100% (inactive)
7,COC(=O)CSc1nc(-c2ccccc2)cc(C(F)(F)F)n1,88% (inactive)
8,CCCCNC(=O)c1ccc2c(c1)N(Cc1ccc(F)cc1)C(=O)c1ccccc1S2=O (stereo not drawn),65% (inactive)
9,CCCCN(C)c1ncnc2c1cnn2-c1cccc(Cl)c1,101% (inactive)
10,CCOC(=O)N1CCc2c(sc3c2c(=O)n(Cc2ccccc2)c(=O)n3CC(=O)Nc2cccc(CC)c2)C1,71% (inactive)
11,COc1ccc(CCNS(=O)(=O)c2cc(-c3onc(C)c3C)ccc2OC)cc1OC,-1% (active)
12,COc1cccc(NC(=O)CN(CCc2ccccc2)S(=O)(=O)c2ccc(Cl)cc2)c1,52% (inactive)
13,COc1ccc(CN(C(=O)Cc2coc3ccc(C)cc23)C2CCS(=O)(=O)C2)cc1 (stereo not drawn),67% (inactive)
14,CCNc1nc(NCC)nc(N(C#N)CC)n1,62% (inactive)
15,COc1ccc(CNC(=O)c2cc3c(=O)n4cccc(C)c4nc3s2)cc1,68% (inactive)
16,CC(C)(C)c1ccc(S(=O)(=O)N2CCC(c3ccncc3)CC2)cc1,109% (inactive)
17,Cc1ccc(NC(=O)c2cc(S(=O)(=O)NC3CCCCC3)ccc2F)cc1Cl,-5% (active)
18,CC(C)OCCCNC(=O)C(=O)Nc1c2c(nn1-c1ccccc1)CS(=O)(=O)C2,-5% (active)
19,CCN(CC)c1ccc(C2C(C(=O)Nc3ccccc3C)=C(C)Nc3ncnn32)cc1 (stereo not drawn),99% (inactive)
20,Cc1ccc(-c2noc(-c3ccc(N4CCC(C)CC4)c([N+](=O)[O-])c3)n2)cc1,85% (inactive)
21,COc1ccc(CCNc2oc(COc3cccc(C)c3)nc2C#N)cc1OC,95% (inactive)
22,CCOc1ccc(C(=O)C(CC(CN2CCOCC2)C(=O)c2ccc(OCC)cc2)CN2CCOCC2)cc1 (stereo not drawn),104% (inactive)
23,Cc1ccc(/C=C/C(=O)N2CCC(c3nc4ccccc4o3)CC2)cc1,87% (inactive)
24,CCOC(=O)Cn1c(=O)oc2cc(S(=O)(=O)NCc3ccc(F)cc3)ccc21,72% (inactive)

row,SMILES,survival
1,COC(=O)CN1C(=O)CSc2ccc(S(=O)(=O)Nc3ccccc3)cc21,91% (inactive)
2,COC(=O)c1cc(NS(=O)(=O)c2ccc3c(c2)OCCO3)ccc1Cl,65% (inactive)
3,COc1cccc(NC(=O)N(Cc2cn(C)c3ccccc23)C2CCCCC2)c1,-12% (active)
4,CCOC(=O)c1scc(-c2ccccc2)c1S(=O)(=O)N1CCN(c2ccccc2OC)CC1,94% (inactive)
5,COc1ccc(C(=O)Oc2c(Sc3ccccc3)c(C)nn2-c2ccccc2)c(OC)c1,114% (inactive)
6,CCOc1ccc(CCNC(=O)CCn2c(=O)c3cccn3c3cccnc32)cc1,89% (inactive)
7,Cc1cccc(CS(=O)(=O)c2ncc(Cl)c(C(=O)Nc3nnc(C(C)C)s3)n2)c1,28% (active)
8,CN(C(=O)CSc1nc2ccc(NC(=O)c3cccc(F)c3)cc2s1)c1ccccc1,69% (inactive)
9,CCCN(CCC)CCNC(=O)C1CCN(c2nc3ccc(CC)cc3s2)CC1,43% (active)
10,COCCn1c(C)cc(O)c(C(c2ccc(OC)cc2)N2CCN(c3ccccc3)CC2)c1=O (stereo not drawn),58% (inactive)
11,O=C1CCCc2c1cc(C(=O)N1CCOCC1)c(=O)n2-c1ccccc1,69% (inactive)
12,COc1ccc(OC)c(NC(=O)c2c(NCc3cccs3)sc3c2CCCCC3)c1,67% (inactive)
13,Cc1ccc(C2=Nc3ccccc3N=C(c3ccc(F)cc3)C2)c(O)c1,60% (inactive)
14,Cc1cccc(-n2c(CCN3C(=O)c4ccccc4C3=O)nc3ccccc3c2=O)n1,87% (inactive)
15,CCN(CC)S(=O)(=O)c1ccc(-c2nnc(SCC(=O)N3CCCC3)n2CC)cc1,103% (inactive)
16,O=S(=O)(Nc1ccc2nc(-c3cccc(Cl)c3)oc2c1)c1ccccc1,52% (inactive)
17,Cc1ccsc1CN(C(=O)COc1cccc(C)c1C)C1CCS(=O)(=O)C1 (stereo not drawn),82% (inactive)
18,Cc1ccccc1NC(=O)c1sc2nc3n(c(=O)c2c1C)N=C(c1ccccc1)CS3,88% (inactive)
19,O=C(NCCn1cc(SCc2ccc(F)cc2)c2ccccc21)c1c(F)cccc1F,53% (active)
20,CCCCNC(=O)c1cnc2c(-c3ccc(OCC)c(OCC)c3)c(C)nn2c1-c1ccccc1,73% (inactive)
21,COc1ccc(-c2nc(C(N)=O)c3c(n2)n(-c2ccccc2OC)c(=O)n3C)c(OC)c1,82% (inactive)
22,COc1ccc(-c2ccc3c(N)c(C(=O)c4ccc(OC)c(OC)c4)sc3n2)cc1,52% (inactive)
23,O=C(Nc1c2c(nn1-c1ccc(Cl)cc1)CS(=O)(=O)C2)c1cccc(F)c1,55% (inactive)
24,CCc1ccc(OC(C)C(=O)N2CCC(c3nc4ccccc4s3)CC2)cc1 (stereo not drawn),28% (active)

row,SMILES,survival
1,Cc1ccc(S(=O)(=O)c2nc(-c3ccco3)oc2SCc2ccccc2Cl)cc1,61% (inactive)
2,CCCCOc1ccccc1NC(=O)Cn1c(-c2cncs2)nc2ccccc21,49% (active)
3,CCc1ccc(NS(=O)(=O)c2ccc3[nH]cc(C(=O)NCc4ccc(C)cc4)c(=O)c3c2)cc1,65% (inactive)
4,CCOC(=O)c1[nH]c2ccccc2c1NC(=O)c1ccc(OC)c(OC)c1,131% (inactive)
5,Cn1c(SCc2ccc(F)cc2)nc2ccc(C(=O)NCc3ccccc3)cc21,49% (inactive)
6,COc1cc(Nc2nc(SCc3ccccc3F)nc3ccccc23)cc(OC)c1,118% (inactive)
7,Cc1cccc(-c2cc3nc4c(c(N5CCCC5)n3n2)CCCC4)c1,123% (inactive)
8,CCC(=O)Nc1nnc(S(=O)(=O)N(C)Cc2ccccc2)s1,87% (inactive)
9,Cc1cc(C)c(NC(=O)Cn2c(=O)n(CC(=O)NCc3ccccc3Cl)c(=O)c3sccc32)c(C)c1,171% (inactive)
10,O=c1[nH]c(SCc2c(F)cccc2Cl)nc2c1CCC2,74% (inactive)
11,Cc1ccc(C2c3c(-c4ccccc4O)n[nH]c3C(=O)N2CCc2ccccc2)cc1 (stereo not drawn),32% (active)
12,CCn1c(=O)c2cc(C(=O)N3CCN(c4cccc(Cl)c4)CC3)sc2c2ccccc21,62% (inactive)
13,CN(C)c1ccc(C2C=C(c3ccccc3)Nc3nnnn32)cc1 (stereo not drawn),52% (inactive)
14,CC(=O)Nc1ccc(NC(=O)C(NS(=O)(=O)c2ccc(Br)s2)c2ccccc2)cc1 (stereo not drawn),93% (inactive)
15,CCOC(=O)C1CCN(C(=O)c2ccc3c(c2)sc2nc(-c4ccc(OC)cc4)cn23)CC1,78% (inactive)
16,CCN(C(=O)CSc1nc2ccccc2n1CC(=O)Nc1ccccc1C)c1ccccc1,-5% (active)
17,O=C1C2C3c4ccccc4C(c4ccccc43)C2C(=O)N1CN1CCOCC1 (stereo not drawn),78% (inactive)
18,O=c1[nH]c(Nc2nc3ccccc3o2)nc2ccccc12,95% (inactive)
19,CC(=O)c1cccc(NC(=O)c2sc(-n3nc(C)c(CCC(C)C)c3C)nc2C)c1,53% (inactive)
20,CCc1ccc(C2CC(=O)Nc3cc4c(cc32)OCO4)cc1 (stereo not drawn),59% (inactive)
21,COc1ccc(-c2nc(C(=O)Nc3cccc(C(C)=O)c3)nn2-c2ccc(Cl)cc2)cc1,99% (inactive)
22,COC(=O)c1c(NC(=O)c2nc(SCc3ccccc3C)ncc2Cl)sc2c1CCCC2,111% (inactive)
23,COc1ccc(Cl)cc1NC(=O)Cn1nc(C(F)(F)F)c2c1CCC2,72% (inactive)
24,COc1ccc(OC(=O)c2nc(SCc3ccc(C)cc3)ncc2Cl)cc1,57% (inactive)

row,SMILES,survival
1,Cc1ccccc1CS(=O)(=O)c1ncc(Cl)c(C(=O)Nc2nnc(C(C)C)s2)n1,30% (active)
2,O=C(CSc1nc(-c2ccccc2)no1)N1CCN(c2ccccc2)CC1,99% (inactive)
3,COc1ccc(-c2noc(-c3ccc(NCc4ccccc4OC)c([N+](=O)[O-])c3)n2)cc1,57% (inactive)
4,Cc1ccc(C)c(OCCn2c(CCNC(=O)C3CCCCC3)nc3ccccc32)c1,59% (inactive)
5,CCOc1ccccc1NC(=O)CN(c1cc(C)cc(C)c1)S(=O)(=O)c1c(C)nn(C)c1C,89% (inactive)
6,COc1ccc(N2CCN(CCCNC(=O)c3sc4ncccc4c3-n3cccc3)CC2)cc1,101% (inactive)
7,Cc1cc(C)cc(NC(=O)C2CCN(S(=O)(=O)c3cccc(-c4noc(C)n4)c3)CC2)c1,-5% (active)
8,O=C(c1ccc2c(=O)n(CCc3ccccc3)c(=O)[nH]c2c1)N1CCN(c2ccc(F)cc2)CC1,111% (inactive)
9,CC(C)=CCC(C)(C)CNc1ccc(C)cc1,66% (inactive)
10,CCOc1ccccc1CNC(=O)c1cnn(-c2ccc(C)cc2)c1-n1cccc1,37% (active)
11,CC1CCN(c2ccc(NC(=O)c3cccc(Cl)c3)cc2C(=O)O)CC1,87% (inactive)
12,CC(C)C(c1nnnn1C1CCCC1)N1CCN(C(=O)c2ccco2)CC1 (stereo not drawn),86% (inactive)
13,O=C(CCS(=O)(=O)c1ccc(Br)s1)Nc1c(F)cccc1F,128% (inactive)
14,COc1ccc(C)cc1NC(=O)c1c(C(=O)Nc2cccc(C)c2C)sc2nc(C)cc(=O)n12,61% (active)
15,Cc1nc(N2CCOCC2)c2c(C(=O)N(C)Cc3ccccc3)c(C)oc2n1,118% (inactive)
16,CCN1CCN(C(=O)c2cnn(-c3ccc(F)cc3)c2-n2cccc2)CC1,135% (inactive)
17,COc1ccc(OC)c(NS(=O)(=O)c2ccc3[nH]c4c(c3c2)CCCCC4)c1,77% (inactive)
18,COc1ccc(CNC(=O)CCn2nc(C)c3c(C)n(-c4ccccc4)nc3c2=O)cc1OC,0% (active)
19,CC(C)(C)NC(=O)c1cccc(NC(=O)c2ccco2)c1,101% (inactive)
20,COc1ccccc1CNC(=O)c1ccc(Cn2c(SCc3ccccc3)nc3cccnc32)cc1,37% (active)
21,CCC(C)NC(=O)c1cc2n(n1)CCCN(Cc1ccc(C)cc1)C2=O (stereo not drawn),74% (inactive)

# — PubChem BioAssay AID463173 (ICCB-Longwood Screening Facility, Harvard Medical School, 2010)
